Assay [1] can be described thus: stimulators of nuclear beta-catenin in C2C12, primary screen, imaging, WNT3A-conditioned medium, mouse C2C12, NPC library (AID 1117326). Further: reference of the scale not given here. Conditions: stronger effect = higher value.
Assay [2] can be described thus: stimulators of insulin release from INS-1E, primary screen, cell-based, 5 mM glucose, NPC library (AID 1117329;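 active means compound raises insulin release from rat beta cells at 5 mM glucose, no numeric limit stated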; further: reference of the scale not given here). The note with it: rat INS-1E insulin secretion, at 10 µM, stronger effect = higher value.
Assay [3] is described as follows: growth inhibition of GSK3B-pretreated HCT116 cells – cell-based, CellTiter-Glo, 0.2 to 20 µM (AID 1117336;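 active means compounds lowering colon cancer cell viability after pretreatment blocking the GSK3B kinase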). Conditions: HCT116 viability after GSK3B inhibitor, at 20 µM, stronger effect = higher value. For orientation: Cellular ATP, detected with luciferase, serves as a proxy for viable cell number.
Assay [4] is described as follows: inhibition of endothelial tube formation, primary screen, imaging, VEGF stimulated, CD31 staining, tube area, NPC library (AID 1117340;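 active means compound that reduces growth-factor-driven endothelial tube area in a mixed cell culture, no cutoff stated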). Conditions: VEGF-stimulated ADSC/ECFC co-culture, at 10 µM, stronger effect = higher value.
The nature of assay [5]: glucagon-like peptide 1 release enhancers, primary assay, NCI-H716 cell line, NPC library (AID 1117341;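 active means compound raises GLP1 secretion from the human gut endocrine cells, with no numeric limit stated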; further: reference of the scale not given here). Conditions: NCI-H716 cells, at 10 µM, stronger effect = higher value.
Assay [6] can be described thus: HCT116 colon cancer cell growth inhibition, primary screen, CellTiter-Glo luminescence, NPC library (AID 1117342;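 active means compounds that lower survival of HCT116 colon cancer cells in the luminescence readout, no numeric limit stated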). The note with it: at 20 µM (top of the series).
Assay [7] can be described thus: CellTiter-Glo luminescent readout of SW480 viability loss, NPC library primary (AID 1117343;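 active means compounds that lower viability of the colon cancer cells in the luminescence readout, with no numeric limit stated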). Conditions: CellTiter-Glo luminescence; at 20 µM (top of the series).
Assay [8] in a line: decreased DLD-1 cellular survival, CellTiter-Glo luminescent readout, NPC compound collection, primary HTS (AID 1117346;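 active means compounds that lower survival of DLD-1 colon cancer cells in the luminescence readout, no cutoff given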). The note with it: DLD-1 viability, CellTiter-Glo luminescence; at 20 µM (top of the series).

The source of these data is PubChem BioAssay.

SMILES strings stand for the structures. Activity calls are given as the source filed them. Unless noted, no stated cut-off is given here; in the data, active means nuclear beta-catenin stimulation mostly above about 4.2% (no sharp cut-off); inactive means mostly below about 10%.

In the case of `CC(NN)c1ccccc1` (stereo unspecified), the nuclear beta-catenin stimulation in assay [1] (at 10 µM) is 1.9% (inactive); in assay [1] (stimulation, at 2 µM), -2.2%. In assay [2], the insulin secretion stimulation is 3.35% (inactive). The viability decrease in assay [3] is 13.8% (inactive). Moreover, the tube area decrease in assay [4] was -6.7% (inactive). Further, in assay [5], the GLP1 secretion stimulation is -0.4% (inactive). Moreover, the inhibition of viability in assay [6] is 9.9% (inactive). In addition, the viability decrease (inhibition) in assay [7] is 4.9% (inactive); in assay [8] it was 14.8% (inactive).

Consider `O=C1CC2(CCCC2)CC(=O)N1`, for which the nuclear beta-catenin stimulation in assay [1] (at 10 µM) is -0.8% (inactive); in assay [1] (stimulation, at 2 µM), -1.2%. The insulin secretion stimulation in assay [2] was 0.4% (inactive). Moreover, the viability decrease in assay [3] was -4% (inactive). Further, the tube area decrease in assay [4] was -10.3% (inactive). The GLP1 secretion stimulation in assay [5] was -1.6% (inactive). For the same compound, the inhibition of viability in assay [6] was 7.1% (inactive). Further, the viability decrease (inhibition) in assay [7] was 2.5% (inactive); in assay [8] it was -2.4% (inactive).

In the case of `COC(=O)CCC[N+](C)(C)C`, the nuclear beta-catenin stimulation in assay [1] (at 10 µM) is -0.8% (inactive); in assay [1] (stimulation, at 2 µM), 0.6%. Also, the insulin secretion stimulation in assay [2] was -6.3% (inactive). For the same compound, the viability decrease in assay [3] is -4.8% (inactive). In assay [4], the tube area decrease is 6.6% (inactive). Moreover, the GLP1 secretion stimulation in assay [5] is -14% (inactive). Besides, the inhibition of viability in assay [6] is 4.6% (inactive). In addition, the viability decrease (inhibition) is 2.9% (active) in assay [7] and -12.1% (inactive) in assay [8].

Regarding `CCc1cc(S(=O)(=O)O)c2cc(C(C)C)cccc1-2`, the nuclear beta-catenin stimulation in assay [1] (at 10 µM) is -0.2% (inactive); in assay [1] (stimulation, at 2 µM), -2.2%. In addition, in assay [2], the insulin secretion stimulation is 0.1% (inactive). Moreover, the viability decrease in assay [3] is -5.3% (inactive). In assay [4], the tube area decrease was -12.6% (inactive). Also, in assay [5], the GLP1 secretion stimulation is -20.6% (inactive). Besides, the inhibition of viability in assay [6] is 1.1% (inactive). In addition, the viability decrease (inhibition) is -19% (inactive) in assay [7] and -14.2% (inactive) in assay [8].

With `O=C(CS)Nc1ccccc1`, the nuclear beta-catenin stimulation in assay [1] (at 10 µM) is 0.5% (inactive); in assay [1] (stimulation, at 2 µM), -0.2%. Moreover, in assay [2], the insulin secretion stimulation was 6.4% (inactive). The viability decrease in assay [3] was -38.2% (inactive). In addition, the tube area decrease in assay [4] is 4.3% (inactive). Besides, the GLP1 secretion stimulation in assay [5] was -2.3% (inactive). Besides, the inhibition of viability in assay [6] was -19.3% (inactive). Besides, the viability decrease (inhibition) in assay [7] is -2.4% (inactive); in assay [8], -12.9% (inactive).

With `CCOC(=O)Oc1ccc(CCNC(=O)[C@H](CCSC)NC(C)=O)cc1OC(=O)OCC`, the nuclear beta-catenin stimulation in assay [1] (at 10 µM) is -0.7% (inactive); in assay [1] (stimulation, at 2 µM) it was 1.3%. Moreover, the insulin secretion stimulation in assay [2] was -1.6% (inactive). In assay [3], the viability decrease was 41% (inactive). The tube area decrease in assay [4] was 1.3% (inactive). The GLP1 secretion stimulation in assay [5] is -1.1% (inactive). Moreover, the inhibition of viability in assay [6] was 2.33% (inactive). For the same compound, the values for the viability decrease (inhibition) in assay [7] and in assay [8] were 14.7% (inactive) and 18.4% (inactive), respectively.

As for `CC(C)CCC[C@@H](C)[C@H]1CC[C@H]2[C@@H]3CC[C@H]4C[C@@H](O)CC[C@]4(C)[C@@H]3CC[C@]12C`, the nuclear beta-catenin stimulation in assay [1] (at 10 µM) is 0% (inactive); in assay [1] (stimulation, at 2 µM) it was 0.5%. Further, the insulin secretion stimulation in assay [2] is 1.1% (inactive). Moreover, the viability decrease in assay [3] is 1.6% (inactive). Further, the tube area decrease in assay [4] was -1.6% (inactive). The GLP1 secretion stimulation in assay [5] was -1.9% (inactive). Further, the inhibition of viability in assay [6] is -2.8% (inactive). Moreover, the viability decrease (inhibition) in assay [7] is -7.2% (inactive); in assay [8], -8.7% (inactive).

Take `O=C(COCCOCCOCC(=O)Nc1c(I)cc(I)c(C(=O)O)c1I)Nc1c(I)cc(I)c(C(=O)O)c1I`: the nuclear beta-catenin stimulation in assay [1] (at 10 µM) is 0.1% (inactive); in assay [1] (stimulation, at 2 µM), -1.8%. For the same compound, the insulin secretion stimulation in assay [2] was 2.45% (inactive). The viability decrease in assay [3] is -23.9% (inactive). Besides, the tube area decrease in assay [4] is -2.4% (inactive). Also, the GLP1 secretion stimulation in assay [5] was -3.2% (inactive). In addition, the inhibition of viability in assay [6] was -13.4% (inactive). The viability decrease (inhibition) in assay [7] is -37.4% (inactive); in assay [8], -13.3% (inactive).

With `CCOCCn1c(C2CCN(CCc3ccc(C(C)(C)C(=O)O)cc3)CC2)nc2ccccc21`, the nuclear beta-catenin stimulation in assay [1] (at 10 µM) was -0.1% (inactive); in assay [1] (stimulation, at 2 µM) it was 1.3%. Besides, the insulin secretion stimulation in assay [2] was -0.3% (inactive). Further, the viability decrease in assay [3] is -2.4% (inactive). For the same compound, the tube area decrease in assay [4] is 3.7% (inactive). Further, the GLP1 secretion stimulation in assay [5] was -2.2% (inactive). The inhibition of viability in assay [6] was -1.6% (inactive). The viability decrease (inhibition) in assay [7] was -6.3% (inactive); in assay [8], -10.2% (inactive).

Consider `CCCCC(CC)COC(=O)c1ccc(N(C)C)cc1` (stereo unspecified), for which the nuclear beta-catenin stimulation in assay [1] (at 10 µM) was 0.3% (inactive); in assay [1] (stimulation, at 2 µM), 0.5%. Moreover, in assay [2], the insulin secretion stimulation was -2.6% (inactive). Further, the viability decrease in assay [3] was 34.1% (inactive). Moreover, the tube area decrease in assay [4] was 0.5% (inactive). For the same compound, in assay [5], the GLP1 secretion stimulation was -2.3% (inactive). In addition, the inhibition of viability in assay [6] was 18% (inactive). Besides, the viability decrease (inhibition) in assay [7] is 32.1% (inactive); in assay [8], 48.1% (inactive).

For `O=C(CO)[C@@H](O)[C@H](O)[C@@H](O)CO`, the nuclear beta-catenin stimulation in assay [1] (at 10 µM) is -1.8% (inactive); in assay [1] (stimulation, at 2 µM), -0.9%. The insulin secretion stimulation in assay [2] was 3% (inactive). Further, the viability decrease in assay [3] is -1.5% (inactive). Further, the tube area decrease in assay [4] is -29.2% (inactive). For the same compound, the GLP1 secretion stimulation in assay [5] was -2.6% (inactive). In addition, in assay [6], the inhibition of viability was 8.2% (inactive). The viability decrease (inhibition) in assay [7] was 4.9% (inactive); in assay [8], 3.2% (inactive).

Regarding `OC[C@H]1O[C@@H](n2cnc3c(=S)nc[nH]c32)[C@H](O)[C@@H]1O`, the nuclear beta-catenin stimulation is -2.5% (inactive) in assay [1] (at 10 µM) and -0.2% in assay [1] (stimulation, at 2 µM). In addition, in assay [2], the insulin secretion stimulation was 0.7% (inactive). For the same compound, the viability decrease in assay [3] was 95.3% (active). Besides, in assay [4], the tube area decrease is 95.4% (active). Further, the GLP1 secretion stimulation in assay [5] was -1.6% (inactive). In assay [6], the inhibition of viability was 84.2% (active). In addition, the viability decrease (inhibition) in assay [7] is 78.1% (active); in assay [8], 73.5% (active).

As to `C[C@@H](O)[C@H]1C(=O)N2C(C(=O)[O-])=C(SC3Cn4cnc[n+]4C3)[C@H](C)[C@H]12` (stereo partly specified), the nuclear beta-catenin stimulation was -0.3% (inactive) in assay [1] (at 10 µM) and -2.1% in assay [1] (stimulation, at 2 µM). The insulin secretion stimulation in assay [2] was 6.4% (inactive). In addition, the viability decrease in assay [3] was -16.5% (inactive). In assay [4], the tube area decrease was -9.3% (inactive). Also, in assay [5], the GLP1 secretion stimulation is 0.8% (inactive). For the same compound, in assay [6], the inhibition of viability is 15.4% (inactive). Besides, the viability decrease (inhibition) in assay [7] is -6.5% (inactive); in assay [8], 5.3% (inactive).

With `CCCC(CCC)C(N)=O`, the nuclear beta-catenin stimulation is -0.9% (inactive) in assay [1] (at 10 µM) and -1% in assay [1] (stimulation, at 2 µM). Further, in assay [2], the insulin secretion stimulation is 2% (inactive). In addition, in assay [3], the viability decrease was 1.8% (inactive). In assay [4], the tube area decrease is -17.7% (inactive). In addition, the GLP1 secretion stimulation in assay [5] was 16.4% (inactive). Moreover, the inhibition of viability in assay [6] was 16.3% (inactive). Also, the viability decrease (inhibition) in assay [7] is 25.7% (inactive); in assay [8], 22.3% (inactive).
